Screens from PubChem.
In the library only some 3.4% were active in any assay of this set; here they are far more common.
GPR151 activ: activators of human GPR151, primary screen, cell-based, PathHunter beta-arrestin, luminescence | PathHunter beta-arrestin GPR151 cells | activation, % at 11.2 µM | hit rate 1% among 650,000; in the data active = activation above about 4.9%
TEAD-YAP inh: TEAD-YAP interaction inhibition, primary screen, TEAD-YAP interaction inhibitor project, luminescence, HEK-TIYL cells; TEAD-Gal4/YAP UAS-luciferase luminescence; inhibition, % at 9.12 µM; hit rate 1.4% among 640,000; AID 1259422, 2018; in the data active = inhibition above about 32%
MITF primary: MITF inhibitors, primary screen, biochemical, AlphaScreen, human; AlphaScreen MITF homodimerization, bead proximity signal; inhibition, % at 2.6 µM; Microphthalmia-associated transcription factor (Homo sapiens), O75030; hit rate 0.91% among 650,000; in the data active = inhibition above about 50%
FBW7 act: FBW7 E3 ligase activators, primary screen, biochemical, AlphaScreen, human. F-box/WD repeat-containing protein 7 (Homo sapiens), Q969H0. AlphaScreen FBW7–phospho-cyclin E peptide binding, activator screen. normalized activity (activation), % at 26.1 µM. hit rate 0.13% among 650,000; in the data active = normalized activity above about 1.9%;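 also: purified mutant Fbw7 with reduced substrate affinity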
Target sequence (Q969H0 whole entry, looked up): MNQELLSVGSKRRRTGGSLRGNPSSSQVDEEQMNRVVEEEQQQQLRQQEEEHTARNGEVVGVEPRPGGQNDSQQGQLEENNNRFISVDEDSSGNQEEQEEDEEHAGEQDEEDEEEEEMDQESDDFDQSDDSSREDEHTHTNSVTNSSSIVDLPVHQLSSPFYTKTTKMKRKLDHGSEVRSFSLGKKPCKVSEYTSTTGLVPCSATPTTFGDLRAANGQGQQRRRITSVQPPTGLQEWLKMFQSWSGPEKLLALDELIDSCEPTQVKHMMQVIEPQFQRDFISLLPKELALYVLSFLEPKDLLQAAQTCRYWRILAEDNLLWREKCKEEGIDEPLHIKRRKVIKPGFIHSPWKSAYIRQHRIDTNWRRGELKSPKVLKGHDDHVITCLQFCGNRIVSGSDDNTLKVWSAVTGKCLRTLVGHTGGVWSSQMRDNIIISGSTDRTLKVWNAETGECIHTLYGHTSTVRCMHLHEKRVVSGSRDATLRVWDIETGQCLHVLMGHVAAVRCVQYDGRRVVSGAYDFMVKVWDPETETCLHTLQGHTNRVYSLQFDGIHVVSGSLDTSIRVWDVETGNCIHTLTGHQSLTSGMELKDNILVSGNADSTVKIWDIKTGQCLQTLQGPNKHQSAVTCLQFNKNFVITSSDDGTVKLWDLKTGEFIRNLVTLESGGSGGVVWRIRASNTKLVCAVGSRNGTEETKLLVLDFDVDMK
MITF confirm: MITF inhibitors, retest of hits, confirmation, biochemical, AlphaScreen, triplicate. hit rate 16% among 4,700. shares compounds with MITF primary. AlphaScreen MITF homodimerization, biotin/His-MITF beads. inhibition, % at 2.6 µM. AID 1259372, 2018;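 active = inhibition above a cutoff derived from the DMSO control wells, cut at about 28% in these data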;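 also: inhibitors lower the bead chemiluminescence by keeping MITF from dimerizing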
AlphaScreen DR: AlphaScreen optical interference compounds, dose response, counter-screen, biochemical, HTS. shares compounds with MITF primary. AlphaScreen optical interference counterscreen, cell-free. IC50, µM. hit rate 6% among 480; call rule not given here
AS interf ctr: AlphaScreen optical interference compounds, counter-screen for MITF inhibitor project, biochemical, triplicate; shares compounds with MITF primary; LysRS AlphaScreen counterscreen, signal interference; inhibition, % at 2.6 µM; hit rate 7.6% among 4,700;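 active = inhibition above a cutoff derived from the DMSO control wells, cut at about 30% in these data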
Of the large screens only hits and unclear results are named; the others gave an inactive call (follow-up assays come after a bar, where shown); ! = not confirmed by another sample.

Cc1ccccc1-n1nnnc1C1(NCCc2c(C)[nH]c3ccccc23)CCCCC1	none
COc1ccccc1CN1CCN(Cc2ccccc2Cl)CC1	MITF primary 82 | MITF confirm inactive | AS interf ctr inactive
CC1(C)CSC(Nc2cccc(C(F)(F)F)c2)=N1	none
O=C(NC(O)C(Cl)(Cl)Cl)c1ccc(Br)cc1 (stereo not drawn)	none
Cc1[nH]c2ccc(Cl)cc2c1CCN	none
O=C1NC(=O)N(c2ccc(Br)cc2)C(=O)/C1=C/c1ccc(O)cc1	none
COc1ccccc1CCNCc1ccc(Cl)cc1	none
CN(C)CP(=O)(Nc1ccccc1)N(C)C (stereo not drawn)	none
CCC(C)N1CCN(Cc2cccc(F)c2)CC1 (stereo not drawn)	none
CCN1CCN(Cc2ccc(Cl)c(Cl)c2)CC1	none
COc1ccccc1CN1CCN(C(=O)COc2cccc(C)c2)CC1	MITF primary 80.4 | MITF confirm inactive | AS interf ctr inactive
COc1ccc(CN2CCN(Cc3ccccc3)CC2)c(OC)c1	MITF primary 67 | MITF confirm inactive | AS interf ctr inactive
Cc1ccc(CN2CCN(Cc3cccc(C)c3)CC2)cc1	MITF primary 64 | MITF confirm inactive | AS interf ctr inactive
COc1ccc(OC)c(CN2CCN(C(C)C)CC2)c1	MITF primary 72 | MITF confirm inactive | AS interf ctr inactive
CCN(CC)C(C)C(=O)c1ccccc1 (stereo not drawn)	none
CC(C)Sc1ccc(CC(=O)N2CCN(Cc3nc4ccccc4n3C)CC2)cc1	MITF primary 55 | MITF confirm inactive | AS interf ctr inactive
Cn1cccc1/C=C1/C(=O)NC(=S)N(c2ccc(Cl)cc2)C1=O	none
Cc1cccc(N2CCN(CC(=O)Nc3ccc(Br)cc3C(=O)c3ccccc3Cl)CC2)c1	none
CC(C)C/C(=N/O)c1c[nH]c2ccccc12	none
Cn1cccc1CN1CCN(C(=O)COc2ccccc2)CC1	MITF primary 52.9 | MITF confirm inactive | AS interf ctr inactive
CC(C)N1CCN(Cc2c(F)cccc2F)CC1CCO (stereo not drawn)	none
O=C(COc1ccccc1)N1CCN(Cc2ccccn2)CC1	MITF primary 77.9 | MITF confirm inactive | AS interf ctr inactive
CCOc1cc(CN2CCN(CC)CC2)ccc1O	MITF primary 57.1 | MITF confirm inactive | AS interf ctr inactive
O=c1cccc2n1CC1CC2CN(C(=S)Nc2ccc(F)cc2)C1 (stereo not drawn)	none
CCN1CCN(Cc2c(Cl)cccc2Cl)CC1	MITF primary 69 | MITF confirm inactive | AS interf ctr inactive
CCc1ccc(CNCCc2c[nH]c3ccccc23)cc1	none
CCOC(=O)C1C2NC(=S)N(c3ccccc3)C1(C)Oc1cc(OC)ccc12 (stereo not drawn)	MITF primary 52.5 | MITF confirm 47.1 | AlphaScreen DR inactive | AS interf ctr inactive
CC(C)CN1CCN(Cc2cc(F)ccc2F)CC1CCO (stereo not drawn)	none
Cc1cccc(CN2CCN(Cc3ccccc3[N+](=O)[O-])CC2)c1	MITF primary 64 | MITF confirm inactive | AS interf ctr inactive
OCCN1CCN(Cc2ccc(Cl)cc2)CC1	MITF primary 67.5 | MITF confirm inactive | AS interf ctr inactive
CN1CCN(Cc2cc(F)ccc2F)CC1	MITF primary 69 | MITF confirm inactive | AS interf ctr inactive
COc1c(C)cc(C(=O)C2CCCN(C)C2)cc1C (stereo not drawn)	none
Cc1cccc(CN2CCN(C(C)C)CC2)c1	none
COC(=O)C1(C#N)CC2c3ccccc3C1c1ccccc12 (stereo not drawn)	none
COc1ccc(OCC(=O)N2CCN(Cc3cccc(Br)c3)CC2)cc1	MITF primary 63.8 | MITF confirm inactive | AS interf ctr inactive
COc1cc(/C=C2\C(=O)NC(=O)N(c3ccc([N+](=O)[O-])cc3)C2=O)ccc1OCC(=O)O	none
CC(C)CN1CCN(Cc2ccc(C(C)C)cc2)CC1CCO (stereo not drawn)	none
OCCN1CCN(Cc2cccc(Cl)c2Cl)CC1	MITF primary 65.2 | MITF confirm inactive | AS interf ctr inactive
CCOC(=O)C1C2NC(=S)N(c3cccc(C)c3)C1(C)Oc1ccc(OC)cc12 (stereo not drawn)	MITF primary 58.7 | MITF confirm 49.6 | AS interf ctr 35.0
COc1cc(CN2CCN(C(C)C)CC2)cc(OC)c1O	MITF primary 71.5 | MITF confirm inactive | AS interf ctr inactive
CSc1ccc(CN2CCN(C(=O)COc3ccc(Cl)cc3)CC2)cc1	none
O=C(COc1ccccc1)N1CCN(Cc2ccccc2F)CC1	MITF primary 55 | MITF confirm inactive | AS interf ctr inactive
COc1ccc(CN2CCN(Cc3ccc(C)cc3)CC2)cc1	MITF primary 80.2 | MITF confirm inactive | AS interf ctr inactive
CCC(C)N1CCN(Cc2cccc(OC)c2OC)CC1 (stereo not drawn)	MITF primary 78 | MITF confirm inactive | AS interf ctr inactive
COc1ccccc1CN1CCN(Cc2ccccc2OC)CC1	MITF primary 75 | MITF confirm inactive | AS interf ctr inactive
COc1cc(CN2CCN(C(C)C)CC2)cc(OC)c1OC	MITF primary 82.2 | MITF confirm inactive | AS interf ctr inactive
COc1cc(/C=C\c2ccc(OC)c(O)c2)cc(OC)c1	none (no result: TEAD-YAP inh, FBW7 act)
COC(=O)C1C2c3ccccc3O[C@]1(C)N=c1s/c(=C/c3ccc([N+](=O)[O-])cc3)c(=O)n12 (stereo partly drawn)	none
CN1CCN(CC#CCOc2ccc(Cl)cc2)CC1	MITF primary 53.9 | MITF confirm inactive | AS interf ctr inactive
O=C(CN1CCOCC1)c1cccc2ccccc12	MITF primary 56 | MITF confirm inactive | AS interf ctr inactive
Cc1ccccc1CN1CCN(C(=O)COc2ccccc2)CC1	MITF primary 60 | MITF confirm inactive | AS interf ctr inactive
COc1cccc(CN2CCN(C(C)C)CC2)c1OC	MITF primary 69 | MITF confirm inactive | AS interf ctr inactive
CCN1CCN(Cc2cccc([N+](=O)[O-])c2)CC1	none
CCC(CC)N1CCN(Cc2cc(OC)c(OC)c(OC)c2)CC1	MITF primary 57.1 | MITF confirm inactive | AS interf ctr inactive
C[N+]1(C)C2CCC1CC(OC(=O)C(CO)c1ccccc1)C2 (stereo not drawn)	MITF primary 62.9! | MITF confirm inactive | AS interf ctr inactive
CCOc1ccc(CN2CCN(Cc3cccc(C)c3)CC2)cc1	MITF primary 54.5 | MITF confirm inactive | AS interf ctr inactive
CCOC(=O)c1nc2ccccc2c(=O)n1-c1cccc(Cl)c1C	none
